Screens from PubChem.
CtBP-E1A blk – inhibitors of CtBP/E1A interaction. AlphaScreen GST-E1A/His-CtBP binding, 1536-well; active compounds read low. AID 651724. activity change, % (test concentration not listed). 340,000 tested, 0.49% active; in the data active = activity change below about -65%; inconclusive = mostly about -30% to -63%; also: % is scaled to controls: 0 for no effect and ±100 for the full control effect
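GST-E1A and His-tagged CtBP (125 nM each as 5X stock) were preincubated with pin-transferred compound for 2 h at 37 °C in the dark, then glutathione donor and nickel acceptor beads were added for 1 h before AlphaScreen reading.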
JMJD2A Tudor – blocks the human JMJD2A Tudor domain | Potency, µM (highest dose often 114 µM), without a hit: at the highest dose activity change, negative = inhibition, most hits filed as inhibitors | O75164 | AlphaScreen JMJD2A-Tudor / H3K4me3 peptide binding | AID 504339 | 390,000 tested, 4.4% active; also: potency is read from the fitted curve at half-maximal effect; % is scaled to controls: 0 for no effect and ±100 for the full control effect; nearly all actives have a fitted effect of over 50% in size
Six1-Eya2 inh – inhibitors of human Six1/Eya2 interaction; activity change, % (concentration not given with the values); 360,000 tested, 0.56% active; AlphaScreen GST-Six1/His-Eya2 binding, biochemical; active compounds read low; Q15475+O00167; in the data active = activity change below about -65%; inconclusive = mostly about -30% to -63%; also: % is scaled to controls: 0 for no effect and ±100 for the full control effect
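Six1/Eya2 binding was read as AlphaScreen signal after compounds were pinned into GST-Six1 plus His-tagged Eya2 (5X stock 250/500 nM) in pH 8.0 Tris/NaCl/TCEP buffer, beads added, then incubated 1 h, 37 C, dark.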
BAZ2B inh – BAZ2B (human) inhibition. 360,000 tested, 4.4% active. AlphaScreen BAZ2B-H3K14Ac peptide displacement. Potency, µM (top dose mostly 114 µM), for inactives: top-dose activity change, negative = inhibition, hits mostly inhibitors. Q9UIF8; also: potency is read from the fitted curve at half-maximal effect; % is scaled to controls: 0 for no effect and ±100 for the full control effect; nearly all actives have a fitted effect of over 60% in size
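Protein-peptide AlphaScreen: BAZ2B 50 nM, b-H3K14Ac 50 nM, 1x PBS pH 7.4 + 0.01% Tween-20. Preincubation 30 min RT; cpd 30 min RT (top 110 uM); beads 20 min RT, light-protected.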
G9a inh – G9a (human) methyltransferase inhibition; Q96KQ7; Potency, µM (doses to about 102 µM), inactives show at the highest dose activity, negative = inhibition, usual class: inhibitors; G9a H3K9 monomethylation, AlphaScreen, 2 h; 350,000 tested, 8.8% active; also: potency is read from the fitted curve at half-maximal effect; % is scaled to controls: 0 for no effect and ±100 for the full control effect; nearly all actives have a fitted effect of over 75% in size
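Using a bead-based AlphaScreen, monomethylated H3K9 product from 2 h room-temperature reactions (G9a 20 nM, peptide 500 nM, SAM 20 uM) was detected with 0.5 ug/mL rabbit anti-H3K9me1 antibody.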
HP1b chromo inh – HP1-beta chromodomain-methylated histone interaction inhibition | P83916 | AlphaScreen HP1-beta / biotin-H3K9me3 peptide binding | Potency, µM (highest dose often 114 µM), for the others: at the top dose activity change, negative = inhibition, hits mostly inhibitors | 390,000 tested, 0.56% active | AID 540317; also: potency is read from the fitted curve at half-maximal effect; nearly all actives have a fitted effect of over 70% in size
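Compound inhibition of the preformed complex between 50 nM HP1-beta and 50 nM biotinylated H3K9me3 peptide was read by AlphaScreen. Buffer was PBS pH 7.4 with 0.01% Tween-20. Incubations ran 30 min at room temperature, with 10 ug/mL donor/acceptor beads.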
The depositor's hits bear a star; ? = inconclusive; nt = no result shown; [ ] = another dose, or the depositor's remark. The list is not random: actives were taken first. Their share in the collection is about 10%. Unless noted, calls follow the shape of the dose curve; as a rule, active = well fitted inhibition curve with a large enough effect; inconclusive = small, poorly fitted or top-dose-only effect; inactive = no such curve, though single readings can be large or run the other way.

SMILES | CtBP-E1A blk | JMJD2A Tudor | Six1-Eya2 inh | BAZ2B inh | G9a inh | HP1b chromo inh
COc1cccc(-n2c(-c3ccc(C)cc3)cc3c2CC(C)(C)CC3=O)c1 | nt | ? | nt | 11µM* | ? | 10%
Cc1ccc(NC(=O)CCNCc2ccco2)cc1S(=O)(=O)N(C)C | -3 | 1.8µM* | 4 | 50µM* | 8.9µM* | ?
Cc1cc2c(ncn2Cc2ccccc2)c(NS(C)(=O)=O)c1C | -1 | -18% | -4 | 6% | ? | 19%
N=c1sccn1CC(=O)Nc1ccc(SC(F)F)cc1 | -11 | -24% | -15 | -17% | 50µM* | 2%
CC(=O)c1cccc(N(C(=O)CNC(=O)c2ccco2)C(C(=O)NCc2ccco2)c2ccccc2)c1 (centres undefined) | nt | -24% | -7 | -21% | -18% | 17%
CCC1CN(CC(=O)NCc2cccc(Br)c2)c2ccccc2S1 (centres undefined) | nt | -33% | nt | -3% | ? | 18%[57 µM]
O=C(O)c1ccc2c(=O)n(-c3ccccc3)c(=S)[nH]c2c1 | 11 | 6% | 3 | -19% | ? | 47%
CCOC(=O)C1=C(O)/C(=C\c2ccc(CNS(=O)(=O)c3ccc(Br)cc3)o2)N=C1C | -10 | 56µM* | -29 | -3% | ? | -28%
O=C(/C=C/c1ccco1)Nc1ccccc1N1CCCCC1 | nt | -23% | -7 | ? | 50µM* | ?
COc1ccc(CN(C)C(=O)c2cccc(C(=O)N(C)Cc3ccc(OC)cc3)c2)cc1 | nt | -8% | -3 | 2% | 85% | 32%
N#Cc1ccccc1Cn1c(SCC(=O)Nc2ccc(F)cc2)nc2ccccc21 | nt | 16% | nt | -3% | 11%[59 µM] | 29%
Cc1cccc(-c2nc3c(c(=O)c4ccccc4n3C)c(=O)n2-c2ccccc2)c1 | 6 | -6% | -7 | -2% | -10%[59 µM] | 40%
Cc1ccccc1C(=O)NCC(=O)OC(C)C(=O)NC(C)CCc1ccccc1 (centres undefined) | nt | -12% | 4 | -6% | 21%[12.7 µM] | 17%
Cc1cc(N2CCN(C)CC2)nc2ccc(NC(=S)N3CCCCCC3)cc12 | nt | -35% | 0 | -34% | 56µM* | 0%[57 µM]
O=C(N/N=C/c1cccc([N+](=O)[O-])c1)c1ccc2nc[nH]c2c1 | -13 | -6% | -8 | -7% | 3% | 53%
CCCCc1cc(=O)oc2cc(C)c(CN3CCCC3)c(O)c12 | -2 | 50µM* | -17 | 45µM* | -49%[12.7 µM] | -11%
Cc1ccc(NC(=O)CNC(=O)c2ccco2)nc1 | 1 | -10% | -2 | -16% | 12% | 22%
COc1cc(C=C(c2nc3ccccc3s2)c2nc3ccccc3s2)ccc1O | -17 | 45µM* | -17 | 35µM* | 3.5µM* | ?
COc1cc(/C=C2/SC(=S)N(c3c(C)n(C)n(-c4ccccc4)c3=O)C2=O)ccc1O | -19 | ? | -19 | 45µM* | 7%[12.7 µM] | ?
CCc1ccc2[nH]c(=O)c(C(c3nnnn3Cc3ccco3)N3CCC(C)CC3)cc2c1 (centres undefined) | 2 | -34% | -1 | 5% | 56µM* | 10%
Cc1ncoc1C(=O)N1CCc2c([nH]c3ccccc23)C1C1CCCCC1 (centres undefined) | -26 | ? | -10 | 25µM* | nt | -2%
CC1=NN(c2ccccc2)C(=O)/C1=C\N1CC(C)OC(C)C1 (centres undefined) | -10 | -30% | -2 | ? | 79µM* | 14%
COCCNC(=O)C(c1ccccc1C)N(C(=O)Cn1nnc2ccccc21)c1cccnc1 (centres undefined) | 2 | 4% | 16 | 12% | 6%[59 µM] | 36%
C=CCc1ccc(OCC(O)CN2CCN(c3ccccc3)CC2)c(OC)c1 (centres undefined) | nt | ? | -19 | ? | 45µM* | 30%
O=C1CCc2cc(S(=O)(=O)Nc3cccc4ccccc34)ccc2N1 | nt | -25% | nt | nt | nt | nt
Cc1cccc2cc(CN(CC3CCCO3)C(=O)c3ccco3)c(=O)[nH]c12 (centres undefined) | -1 | -6% | 3 | -29% | 50µM* | 36%
COc1ccc(NC(=O)c2c(NCc3ccc(OC)c(OC)c3OC)sc3c2CCC3)c(OC)c1 | nt | ? | nt | -30% | 13µM* | -15%
O=C(C(=NNc1ccccc1)c1ccccc1)c1ccccc1 | -29 | ? | ? | nt | nt | ?
CCCc1ncc(C(O)(c2ccccc2)c2ccccc2)n1C | 0 | -18% | 1 | -7% | -3% | 16%
